Assay [1] can be described thus: qHTS RealTime-Glo MT Cell Viability Assay in HepG2 cells - 40 hour (AID 1224870). Note: nearly all actives have a fitted effect of over 50% in size. Note: potency is the fitted concentration of half-maximal effect. Put shortly: (§1)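 HepG2 cells mixed with RealTime-Glo MT reagents (NanoLuc plus cell-permeant prosubstrate) were seeded at 600 cells/well, incubated 5 h at 37 C/5% CO2, then pinned with compounds in DMSO; nonlytic luminescence tracked viability during 40 h treatment.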
Assay [2] is described as follows: A CellTox Green Cytotoxicity Assay to monitor cytotoxicity in HEK293 cells - 40 hour (AID 1224871). Note: nearly all actives have a fitted effect of over 45% in size. Note: potency is the fitted concentration of half-maximal effect. An outline of the steps: (§2)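 Dead-cell fluorescence measured kinetically: asymmetric cyanine dye, HEK293, 600 cells/well, 5 h settle, 23 nL cpd/DMSO, 37 C, reads 0–40 h every 8 h.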
Assay [3] is described as follows: qHTS RealTime-Glo MT Cell Viability Assay in HEK293 cells - 16 hour (AID 1224872). For activity change, negative = cytotoxicity: top concentration of the series differs between compounds. Note: nearly all actives have a fitted effect of over 50% in size. Note: potency is the fitted concentration of half-maximal effect. An outline of the steps:
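Homogeneous bioluminescent viability format in HEK293 cells (600 cells/well). Following 5 h at 37 C/5% CO2, 23 nL compound was pintooled; the signal was measured repeatedly during 40 h incubation.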
(In qHTS, concentration-response curves come from the screen itself.)

Assay [4] can be described thus: qHTS RealTime-Glo MT Cell Viability Assay in HepG2 cells - 8 hour (AID 1224873). Note: nearly all actives have a fitted effect of over 55% in size. Note: potency is the fitted concentration of half-maximal effect. Put shortly:
as §1

The nature of assay [5]: qHTS RealTime-Glo MT Cell Viability Assay in HEK293 cells - 40 hour (AID 1224874). Note: nearly all actives have a fitted effect of over 50% in size. Note: potency is the fitted concentration of half-maximal effect. The conditions noted are these: RealTime-Glo luminescence; max response: stronger effect = lower value. An outline of the steps: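 600 HEK293 cells per well, dispensed already mixed with RealTime-Glo MT reagents. Compound dosing came 5 h later. The same wells were read for luminescence at 0, 8, 16, 24, 32 and 40 h of exposure at 37 C.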

Assay [6] is described as follows: A CellTox Green Cytotoxicity Assay to monitor cytotoxicity in HEK293 cells - 24 hour (AID 1224875). For activity change: series mostly up to about 77 µM. Note: nearly all actives have a fitted effect of over 45% in size. Note: potency is the fitted concentration of half-maximal effect. An outline of the steps:
as §2

A short description of assay [7]: qHTS RealTime-Glo MT Cell Viability Assay in HepG2 cells - 32 hour (AID 1224877). Note: nearly all actives have a fitted effect of over 55% in size. Note: potency is the fitted concentration of half-maximal effect. An outline of the steps:
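Cell number in HepG2 cultures estimated from NanoLuc luminescence generated by metabolic reduction of a prosubstrate by living cells. The homogeneous, nonlytic format allowed repeated reads at 0, 8, 16, 24, 32 and 40 h of compound exposure.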

Assay [8] can be described thus: A CellTox Green Cytotoxicity Assay to monitor cytotoxicity in HepG2 cells - 24 hour (AID 1224878). Note: nearly all actives have a fitted effect of over 45% in size. An outline of the steps: (§3)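 First, HepG2 cells (600/well) mixed with reagent were plated; second, after 5 h at 37 C they received compounds via pintool; third, fluorescence was measured at 0 h through 40 h at 8 h intervals.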
The nature of assay [9]: A CellTox Green Cytotoxicity Assay to monitor cytotoxicity in HepG2 cells - 40 hour (AID 1224879). Note: nearly all actives have a fitted effect of over 40% in size. Note: potency is the fitted concentration of half-maximal effect. Put shortly: as §3
Assay [10] is described as follows: A CellTox Green Cytotoxicity Assay to monitor cytotoxicity in HepG2 cells - 16 hour (AID 1224876). Note: nearly all actives have a fitted effect of over 45% in size. Put shortly: as §3

Inconclusive results are not listed. Unmarked numbers belong to inactive results. Active and inactive are the calls of the source. Calls come from the whole dose curve; as a rule, active = well fitted curve in the direction sought with a large enough effect in the repeat runs; inconclusive = weak or mixed curves; inactive = no such curve, though single readings can be large; an effect the other way counts as inactive or inconclusive.
% is set by controls: 0 for no effect and ±100 for the full control effect.

As to `Nc1ccc(C(=O)OCCCOC(=O)c2ccc(N)cc2)cc1`, the Potency entry in [1], in [2], in assay [4], in assay [6], in [7] and in assay [8] was “inactive” throughout. In assay [9], the Potency entry is “inactive”. The results for the Potency in assay [3] and in [5] were 49 µM (active) and 38.9 µM (active), respectively.
Take `CC(=O)Nc1ccc(N)cc1`: the Potency result in assay [1], in assay [2], in assay [3], in assay [4], in assay [6] and in assay [9] was “inactive” in each case. In [5], the max response was 4.7%.
`CCN(CC)CCNC(=O)c1ccc(NC(C)=O)cc1`: the Potency result in assay [1], in [2], in assay [3], in assay [4], in assay [6] and in assay [10] was “inactive” each time. Also, the Potency result in assay [7] and in [9] was “inactive” throughout. Moreover, in [5], the max response was -0.786%.
With `CCCCCC=CCC=CCCCCCCCC(=O)OCC`, the Potency result in [1], in assay [2], in assay [3], in [4], in assay [6] and in [10] was “inactive” each time. The Potency result in assay [9] is “inactive”. Besides, the max response in [5] was -1.44%.
For `Nc1ccc(Cl)cc1[N+](=O)[O-]`, the Potency entry in [1], in assay [2], in [3], in assay [4], in assay [6] and in assay [7] was “inactive” in each case. Besides, the Potency entry in assay [8] and in assay [9] was “inactive” throughout. In addition, the max response in [5] is 2.66%.
Consider `Cc1oc(C)c(C(=O)Nc2ccccc2)c1C`, for which the Potency result in assay [1], in assay [2], in assay [4], in [6], in assay [10] and in assay [7] was “inactive” each time. Also, the Potency entry in assay [8] and in assay [9] was “inactive” throughout. The results for the Potency in assay [3] and in [5] were 34.7 µM (active) and 24.5 µM (active), respectively.
Consider `CCCC1C(CC)=CC(CC)=CN1c1ccccc1` (centres undefined), for which the Potency entry in assay [1], in assay [2], in [4], in assay [6], in [7] and in assay [8] was “inactive” each time. Also, the Potency result in assay [9] is “inactive”. The Potency in assay [3] is 15.5 µM (active); in assay [5], 13.8 µM (active).
For `CCOC(=O)/C=C/C(=O)O`, the Potency entry in assay [1], in assay [2], in assay [3], in assay [4], in assay [6] and in assay [7] was “inactive” throughout. Moreover, the Potency entry in assay [8] and in assay [9] was “inactive” each time. Further, the max response in assay [5] is 16.2%.
For the compound `CC(=O)N(c1onc(C)c1C)S(=O)(=O)c1ccc(N)cc1`, the Potency result in [1], in [2], in assay [3], in assay [4], in assay [6] and in assay [7] was “inactive” throughout. The Potency result in assay [8] and in assay [9] was “inactive” each time. The max response in assay [5] is 4.86%.
Consider `[O]=[Bi]`, for which the activity change, negative = cytotoxic in assay [1] is 9.58% [at 6.97 µM]. Also, the cytotoxicity increase in assay [2] was -5.17% [at 6.97 µM]; in assay [10], -7.67% [at 6.97 µM]; in [9] it was -12.6% [at 6.97 µM]. In assay [3], the activity change, negative = cytotoxicity is 3.35% [at 6.97 µM]. The viability change, negative = cytotoxic in [4] is 0.919% [at 6.97 µM]. In addition, the max response in assay [5] was 3.42%. The activity change in assay [6] was -2.05% [at 6.97 µM, stronger effect = higher value]. In assay [8], the cytotoxicity is -9.9% [at 6.97 µM].
On to `C1COCO1`, for which the Potency result in [1], in [2], in assay [3], in assay [4], in assay [6] and in assay [10] was “inactive” each time. For the same compound, the Potency entry in [8] and in assay [9] was “inactive” in each case. Moreover, the max response in assay [5] is -1.05%.
As to `O=C(/C=C/c1ccccc1)OCCCc1ccccc1`, the Potency entry in [1], in assay [2], in [3], in assay [4], in assay [6] and in [10] was “inactive” throughout. Also, the Potency result in [7], in assay [8] and in [9] was “inactive” in each case. The max response in assay [5] is -1.1%.
`CC(C)CCCCCOC(=O)CCCCC(=O)OCCCCCC(C)C`: the Potency result in assay [1], in assay [2], in assay [3], in [4], in [6] and in [10] was “inactive” in each case. Moreover, the Potency result in [7] and in assay [9] was “inactive” each time. Further, the max response in assay [5] was 3.71%.
As to `CCCCC/C(=C\c1ccccc1)CO`, the Potency result in assay [1], in [3], in assay [4], in [10], in assay [8] and in [9] was “inactive” in each case. The Potency in assay [2] was 43.1 µM (active); in [6], 48.4 µM (active). Moreover, the max response in [5] was -12.8%.
In the case of `O=C(CS)OCCOC(=O)CS`, the Potency entry in assay [1], in [2], in assay [3], in assay [4], in assay [6] and in assay [10] was “inactive” throughout. The Potency entry in [7] and in assay [9] was “inactive” each time. In addition, the max response in [5] is 0.141%.
As for `NC(=O)Nc1ccc(Cl)cc1`, the Potency result in assay [1], in assay [2], in [3], in assay [4], in assay [6] and in [7] was “inactive” each time. Also, the max response in assay [5] is -8.17%.
Take `CO[C@@]12[C@H](COC(N)=O)C3=C(C(=O)C(C)=C(N)C3=O)N1C[C@@H]1N[C@@H]12`: the Potency in [1] was 5.35 µM (active); in assay [4], 1.34 µM (active); in assay [5] it was 0.674 µM (active); in [7], 5.35 µM (active); in [9], 6.74 µM (active). Further, the Potency result in assay [2], in assay [3] and in [6] was “inactive” throughout.
Regarding `O=C(O)c1cccc(O)c1`, the Potency entry in assay [1], in assay [2], in assay [3], in assay [4], in assay [6] and in assay [10] was “inactive” each time. Also, the Potency result in [7] and in assay [9] was “inactive” in each case. Moreover, the max response in [5] is 8.08%.
With `CCC(C)(O)CCC=C(C)C` (centres undefined), the Potency entry in assay [1], in [2], in [3], in assay [4], in [10] and in assay [7] was “inactive” in each case. The Potency entry in assay [8] and in [9] was “inactive” each time. Also, in assay [5], the max response is -9.96%.
In the case of `CN1CCN(c2c(F)cc3c(=O)c(C(=O)O)cn4c3c2OCN4C)CC1`, the activity change, negative = cytotoxic in [1] is -3.22% [at 15.8 µM]. Moreover, the cytotoxicity increase is -7.47% [at 15.8 µM] in assay [2], -5.53% [at 15.8 µM] in [10] and -7.78% [at 15.8 µM] in assay [9]. Moreover, the activity change, negative = cytotoxicity in assay [3] is 1.07% [at 15.8 µM]. Besides, the viability change, negative = cytotoxic in assay [4] was 8.52% [at 15.8 µM]. Moreover, the max response in [5] is 2.93%. Also, in assay [6], the activity change was -4.87% [at 15.8 µM, stronger effect = higher value]. For the same compound, the cytotoxicity in assay [8] is -1.37% [at 15.8 µM].
Take `C[C@@H]1C[C@H]2[C@@H]3CCC4=CC(=O)C=C[C@]4(C)[C@@]3(F)[C@@H](O)C[C@]2(C)[C@H]1C(=O)CO`: the Potency result in assay [1], in assay [2], in assay [3], in assay [4], in assay [6] and in assay [7] was “inactive” each time. Moreover, the Potency entry in [8] and in [9] was “inactive” throughout. In assay [5], the max response is -9.79%.
Regarding `CCn1nc(C)c2c1C(=O)NCC(c1ccc(O)cc1)=N2`, the Potency entry in [1], in assay [2], in assay [3], in [4], in assay [6] and in assay [10] was “inactive” throughout. The Potency entry in assay [7], in assay [8] and in assay [9] was “inactive” throughout. Also, the max response in assay [5] is 0.626%.
As for `CCC(C(=O)OCCN(CC)CC)c1ccccc1` (centres undefined), the Potency result in [1], in assay [2], in assay [3], in assay [4], in assay [6] and in assay [7] was “inactive” in each case. The Potency entry in assay [8] and in assay [9] was “inactive” throughout. Moreover, the max response in assay [5] is 8.92%.

(Values after PubChem BioAssay (Tox21).)
